Screening results from PubChem BioAssay.
EBV LMP1 NFkB: EBV LMP1-driven NF-kappaB luciferase reporter inhibitors, primary screen, cell-based, luminescence, single point. LMP1-induced NF-kappaB luciferase reporter cells. actives 0.69% (n = 350,000). inhibition, % at 12.5 µM; in the data active = inhibition above about 41%; inconclusive = no clear call, values can overlap the other calls;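 also: 0% = neutral control wells and 100% = reference inhibitor control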
EWS-Fli inh: EWS/Fli-driven NR0B1 reporter inhibitors, primary screen, A673 cells, NR0B1 luciferase, luminescence, MLPCN library | actives 0.67% (n = 350,000) | AID 651661, 2012 | inhibition, % at 12.6 µM | viability-normalised;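 active = mean inhibition of at least 50% after viability correction, with every replicate also passing that limit; inconclusive = mean reaches 50% but only one of two replicates passes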;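 also: firefly luciferase signal divided by Alamar Blue viability fluorescence both relative to DMSO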
TWEAK Fn14 block: inhibitors of TWEAK-Fn14 signaling, primary screen, luciferase reporter cells, uHTS; TWEAK-stimulated Fn14 reporter cells, luciferase luminescence, 8 h; inhibition, % at 10 µM; actives 2% (n = 360,000); AID 1159606, 2016; in the data active = inhibition above about 50%
TROY signal inh: inhibitors of TROY-driven NF-kB signaling, primary screen, Q293 LMP1-TROYcd cells, NF-kB luciferase, uHTS. AID 1347056, 2019. inhibition, % at 10 µM. Q293 LMP1-TROYcd NF-kB luciferase reporter, 4 h. actives 0.98% (n = 360,000);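 active = compounds whose plate-normalised and pattern-corrected inhibition of the luciferase reporter signal at the single screening dose is 50% or more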
LGR2 inh: inhibitors of bursicon-induced LGR2 CRE-luciferase signal, primary screen, cell-based, HEK293, CRE-luciferase reporter, bursicon stimulation | Drosophila bursicon receptor LGR2 (rickets) | bursicon-stimulated, 4 h | inhibition, % at 9.99 µM | actives 0.35% (n = 380,000);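 active = drop in luminescence signal, shown as inhibition above about 50% in the replicate tests, limit read from the data, passing the limit was not always enough; inconclusive = probably only some replicates passing the limit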;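 also: agonist challenge used bursicon conditioned medium at about half maximal strength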
* hit, by the source's call; u = inconclusive; x = no result shown; ! = repeats disagree. Rows were chosen to be rich in hits. Some 2.5% of all compounds tested hit in one or more screens of this group.

SMILES	EBV LMP1 NFkB	EWS-Fli inh	TWEAK Fn14 block	TROY signal inh	LGR2 inh
O=C(Cc1ccccc1[N+](=O)[O-])NCC1(c2cccc3c2OCO3)OCCO1	45.8*	-8.7	-4.6	-7.0	-5.2
O=C1CN(C(=O)Cn2ncc(Cl)c(Cl)c2=O)c2ccccc2N1	-45.7	21.5	94.3*	70.2*	105.1*
CCCc1nnc(SCC(=O)Nc2ccc(OCC)cc2)n1N	0.2	x	99.8*	-1.1	x
C(=N\Nc1nc2ccccc2[nH]1)/c1ccc2c(c1)OCCO2	-1.4	12.7	49.3	27.6	25.9
Cc1ccc(NC(=O)CN(C)CC(=O)Nc2cccc(F)c2)cc1S(=O)(=O)N1CCCCCC1	2.1	20.6	50.3*	50.4*	31.8
CCCc1cc(=O)oc2c3c(cc(OCC(=O)N[C@@H](C)C(=O)O)c12)OC(C)(C)CC3	0.2	5.9	5.5	-5.3	-8.8
COc1ccc(C/C(N)=N/OC(=O)Cc2ccc(OC)c(OC)c2)cc1	-5.0	9.3	-0.1	7.5	-9.8
Cc1ccc(C(=O)Nc2ccc3c(c2)CCC3)cc1	3.7	58.9*	71.3*	38.9	u
O=C(NC12CC3CC(CC(C3)C1)C2)c1ccco1	4.6	9.4	10.3	-3.4	-2.0
CCCNC(=O)NS(=O)(=O)c1ccc(Cl)cc1	58.5*	-2.2	2.3	-2.6	6.6
CCOC(=O)[C@H](Cc1c[nH]c2ccccc12)NC(=O)CN=[N+]=[N-]	x	27.9	x	x	x
Cc1csc(NC(=O)c2cccnc2)n1	-5.6	-29.7	82.6*	-18.5	-4.7
CN1CCN(C(=O)C2=C[C@@H](C(C)(C)C)C[C@@H](OCc3ccc(CO)cc3)O2)CC1	55.4*	2.5	3.1	-25.9	-8.7
CC(=O)c1cccc(NC(=O)C2Cc3c(-c4ccccc4Oc4ccccc4)ccnc3O2)c1 (configuration not stated)	x	8.5	51.4*	47.6	39.6
CCOC(=O)c1nn(-c2ccc(C)c(C)c2)cc1O	3.4	x	23.4	-19.1	x
Cc1cccc(N/C=C/C(=O)c2ccc(Cl)cc2)c1	-20.5	-37.4	13.3	-23.4	-69.1
C[C@@H]1CCCCO[C@@H](CN(C)S(=O)(=O)c2ccc(F)cc2)[C@@H](C)CN([C@@H](C)CO)C(=O)c2cc(NC(=O)c3ccccc3)ccc2O1	x	12.4	x	x	14.8
COc1ccc(N=C2S/C(=C\c3ccc(Cl)c([N+](=O)[O-])c3)C(=O)N2CCN(C)C)cc1	-10.5	64.2*	60.0*	80.6*	u
O=C(COC(=O)c1ccc2[nH]c3c(c2c1)CCCC3)Nc1ccccc1Cl	4.6	-14.1	-44.7	26.6	11.2
COc1cccc(-c2csc(NC(=O)Nc3ccccc3)n2)c1	5.9	-43.3	85.8*	57.8*	-9.5
COC(=O)C1=C(C)NC(C)=C(C(=O)OC)C1c1ccc(-c2cccc([N+](=O)[O-])c2)o1	-15.0	0.4	-12.3	-6.5	-5.7
C[C@@H]1CCCCO[C@H](CN(C)S(=O)(=O)c2ccccc2)[C@@H](C)CN([C@H](C)CO)C(=O)c2cc(N(C)C)ccc2O1	x	-4.3	x	x	1.1
CC(Sc1nc(-c2ccc(F)cc2)cs1)C(=O)N1c2ccccc2CC1C (configuration not stated)	59.1*	13.3	30.0	9.1	11.5
COc1ccc(S(=O)(=O)N(C)C[C@@H]2Oc3ccc(NS(=O)(=O)c4ccccc4)cc3C(=O)N([C@H](C)CO)C[C@@H]2C)cc1	x	0.8	x	x	-0.6
CCCOc1ccc(-c2cn3ccccc3n2)cc1	11.7	47.1	2.3	-31.9	75.2*
SMILES	EBV LMP1 NFkB	EWS-Fli inh	TWEAK Fn14 block	TROY signal inh	LGR2 inh
CC(C1CC1)N(Cc1ccccc1)C(=S)Nc1ccccc1Cl (configuration not stated)	-3.1	6.9	6.6	85.7*	-16.4
O=C(NC12CC3CC(CC(C3)C1)C2)c1ccc(COc2ccc(Cl)cc2[N+](=O)[O-])o1	-2.1	x	12.0	-10.9	x
COc1ccc2c3c(n(C)c2c1)[C@H](CO)N(C(C)=O)CC31CN(S(=O)(=O)c2ccccc2)C1	x	-4.6	x	x	6.4
Cc1ccc(NC(=O)c2cccs2)cc1S(=O)(=O)Nc1cccc(Cl)c1	-7.9	8.9	60.0*	38.9	28.1
CCc1nccn1C(=O)c1cnn2c(C(F)F)cc(-c3ccc(C)cc3)nc12	-6.6	-8.4	54.4*	8.4	-11.4
CC1CC(C)CN(S(=O)(=O)c2ccc(NC(=O)CCN3C(=O)C4CC=CCC4C3=O)cc2)C1 (configuration not stated)	71.7*	10.7	3.9	6.9	4.1
Cn1c(C(=O)NC2CC2)cc2c(=O)n(C)c3ccccc3c21	-2.5	3.4	-0.2	-21.5	-11.9
COc1ccc2c3c([nH]c2c1)[C@@H](CO)N(Cc1ccccn1)CC31CN(C(=O)c2ccccn2)C1	x	-11.3	x	x	-9.4
CO[C@H]1CN(C)C(=O)c2ccc(NS(C)(=O)=O)cc2OC[C@H](C)N(CCC(F)(F)F)C[C@H]1C	x	-4.0	x	x	-11.9
COCC(=O)N1CC[C@H]2[C@@H]1c1cc(-c3ccc(OC)cc3)ccc1N(C)[C@H]2CO	x	1.2	x	x	12.0
COCCn1c(C)cc(C(=O)COC(=O)c2cc3c(s2)CCC3)c1C	-12.4	x	12.2	-1.6	x
C[C@@H]1CN([C@H](C)CO)C(=O)c2cc(NC(=O)Cc3ccccc3)ccc2O[C@@H](C)CCCCO[C@@H]1CN(C)S(=O)(=O)c1cccs1	x	-1.6	x	x	1.8
COC(=O)c1ccc(COc2cccc3c2CCN(Cc2cccc(C)c2)C3=O)o1	11.9	6.4	55.4*	38.4	8.2
C[C@@H]1CN([C@H](C)CO)C(=O)c2cc(NS(=O)(=O)c3ccc(Cl)cc3)ccc2O[C@@H](C)CCCCO[C@H]1CN(C)Cc1ccc(C(F)(F)F)cc1	x	61.9*	x	x	12.6
O=C(Nc1ccccc1O)c1ccc([N+](=O)[O-])cc1	25.6	-9.9	110.1*	-27.7	-13.9
CO[C@H]1CN(C)C(=O)c2cc(NC(=O)C3CC3)ccc2OC[C@H](C)N(C(=O)c2ccccn2)C[C@H]1C	x	-0.6	x	x	-13.4
Nc1cc2sc(-c3ccc(C(=O)O)cc3)nc2cc1Cl	18.2	-16.9	29.1	-14.8	u
CCCCOCCCNc1ncnc2c1[nH]c1ccccc12	15.0	x	59.5*	38.4	x
CCOCC(=O)NC1CCc2cc(OC(=O)COCC)c(OC)c(OC)c2-c2ccc(SC)c(=O)cc21 (configuration not stated)	0.1	53.0*	15.8	22.8	14.2
NC(=O)c1ncn([C@@H]2O[C@H](CO)[C@@H](O)[C@H]2O)n1	63.2*	-38.9	-11.4	0.6	3.8
Cc1nc(-c2ccccc2)cn(O)c1=O	0.3	4.9	64.5*	5.9	19.8
COc1ccc(/C=N\NC(=O)c2ccccc2OC)cc1COc1ccccc1C	3.4	x	11.0	22.9	9.4
